Only some compounds are listed: those with a hit (about 2% of all), similar ones and a draw of the others.
APOBEC3G inh – inhibitors of human APOBEC3G DNA deaminase; Q9HC16; recombinant A3G, ssDNA deamination FAM/TAMRA fluorescence; inhibition, % at 20 µM; actives 0.28% (n = 330,000);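 active = inhibition of at least 40% at 20 µM, with no more than 30% in the related APOBEC3A deaminase screen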;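 also: plate controls were DMSO wells with A3G for no effect and wells lacking A3G enzyme for full effect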
APOBEC3A inh – human APOBEC3A DNA deaminase inhibition; recombinant A3A, FAM/TAMRA ssDNA deamination fluorescence; P31941; actives 0.41% (n = 330,000); inhibition, % at 20 µM;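 active = at least 40% inhibition at 20 µM here, with at most 30% in a related deaminase screen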;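 also: plate controls were A3A with DMSO for no effect and wells lacking A3A enzyme for full effect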
HGIII-sPLA2 inh – Inhibits HGIII-sPLA2 liposome hydrolysis, primary screen | Q9NZ20 | QFRET BODIPY PC-A2 liposome hydrolysis, fluorescence | inhibition, % at 12.2 µM | actives 0.56% (n = 370,000);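 active = inhibition above mean plus 3 SD of compounds lying within the high and low control bounds, cut at about 19% in these data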;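 also: 0% = median of test compound wells and 100% = no enzyme DMSO wells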
Target sequence (Q9NZ20 whole entry, looked up): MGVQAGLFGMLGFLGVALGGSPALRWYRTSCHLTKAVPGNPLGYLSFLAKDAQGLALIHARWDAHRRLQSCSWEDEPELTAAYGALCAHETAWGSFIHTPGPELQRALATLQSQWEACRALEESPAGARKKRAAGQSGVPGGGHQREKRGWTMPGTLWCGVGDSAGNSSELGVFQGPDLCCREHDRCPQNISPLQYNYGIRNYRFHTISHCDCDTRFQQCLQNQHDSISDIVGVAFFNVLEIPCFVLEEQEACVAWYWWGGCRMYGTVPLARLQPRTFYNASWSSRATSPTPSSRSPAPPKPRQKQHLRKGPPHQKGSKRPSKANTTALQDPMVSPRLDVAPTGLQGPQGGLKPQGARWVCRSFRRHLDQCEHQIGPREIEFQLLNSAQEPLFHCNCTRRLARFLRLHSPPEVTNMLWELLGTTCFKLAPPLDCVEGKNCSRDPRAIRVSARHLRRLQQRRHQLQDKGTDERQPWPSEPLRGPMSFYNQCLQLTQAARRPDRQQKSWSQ
NALP1 inh – inhibitors of NALP1 inflammasome in yeast. S. cerevisiae NALP1/ASC/caspase-1 growth, X-gal OD620, 72 h. inhibition, % at 10 µM. actives 0.61% (n = 280,000). AID 2071; in the data active = inhibition mostly above about 24%, no sharp cut-off; inactive = mostly below about 32%
Fh CTSL1 inh – counter-screen for PFM18AAP inhibitors: inhibitors of F. hepatica cathepsin L1 | recombinant F. hepatica cathepsin L1, Z-Leu-Arg-MCA fluorescence | inhibition, % at 5.96 µM | actives 0.49% (n = 300,000);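 active = inhibition above the mean of all tested compounds plus 3 SD, set per screening campaign, cut at about 17% in these data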;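 also: 0% = plate median of test compound wells and 100% = 1 µM Z-Phe-Ala-diazomethylketone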
APOBEC3A confirm – APOBEC3A (human) deaminase inhibition, confirmed. shares compounds with APOBEC3A inh. actives 63% (n = 1,400). recombinant A3A, ssDNA deaminase UDG fluorescence assay. AID 493151. inhibition, % at 20 µM;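 active = inhibition reaching a set limit, 80% of the first screen's cutoff, at 20 µM in any replicate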;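 also: plate controls were DMSO wells with A3A for no effect and wells lacking A3A enzyme for full effect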
UDG ctr A3A – UDG inhibition in APOBEC3A counter-screen; shares compounds with APOBEC3A inh; UDG counterscreen, FAM/TAMRA uracil oligo fluorescence; inhibition, % at 20 µM; 1,000 tested, under 10 active; call rule not given here
An asterisk follows results filed as active; . = no result given.

SMILES	APOBEC3G inh	APOBEC3A inh	HGIII-sPLA2 inh	NALP1 inh	Fh CTSL1 inh	APOBEC3A confirm	UDG ctr A3A
CN(C)c1cc[n+](CC(=O)Nc2ccc(OC(F)F)cc2)cc1	11	48*	4	13	-3	65*	-3
Cn1cccc1CC(=O)NN=Cc1cccc(F)c1	.	.	-4	.	.	.	.
CN1CCN(S(=O)(=O)c2cccc(C(=O)N(C)CC(=O)Nc3ccc(F)c(F)c3F)c2)CC1	22	57*	7	.	-30	66*	-2
Cc1nnc(SCC(=O)N2N=C(c3ccc(Cl)cc3)CC2c2ccco2)[nH]c1=O (centres undefined)	13	50*	-5	8	-1	10*	-2
COc1ccccc1N(CC(=O)Nc1ccc2c(c1)OCO2)S(=O)(=O)c1ccccc1	17	49*	-4	-2	-1	64*	-4
CCOC(=O)c1c(NC(=O)c2ccc(N3C(=O)[C@@H]4[C@H](C3=O)[C@H]3C=C[C@@H]4C3)cc2)sc2c1CC(C)CC2 (some centres undefined)	-5	91*	0	12	5	6	6
CCCC1=[N+](CC)CCn2c(C)ccc21	20	60*	3	30	4	76*	0
CN1CCN(C(=S)Nc2cc(S(=O)(=O)N3CCOCC3)ccc2Cl)CC1	-9	-1	3	15	0	.	.
CC(=O)NC(c1ccc(C)cc1)c1cc(Cl)c2cccnc2c1O (centres undefined)	-4	3	1	14	.	.	.
CCC(C)C(NC(N)=O)C(=O)Nc1ccc(C)c(Cl)c1 (centres undefined)	6	56*	-4	16	5	2	.
CCN1CCN(c2cc(N3CCN(C(=O)c4ccco4)CC3)c3c4c(onc24)-c2ccccc2C3=O)CC1	0	-1	.	8	-3	.	.
CC(=O)Nc1cccc(NC(=O)c2cc(-c3cccnc3)nc3ccc(Cl)cc23)c1	-4	-6	-11	-5	-7	.	.
CC(=O)NC(CC(=O)NC1CCCCCC1)c1ccccc1 (centres undefined)	-4	45*	0	31	0	32*	-2
COc1ccc2oc(C(=O)OCC(=O)Nc3ccc(NC(C)=O)cc3)c(C)c2c1	2	47*	11	.	1	0	.
Cc1ccc(Nc2nc3ccccc3n3nnnc23)cc1	3	46*	11	-9	10	1	.
O=C(COC(=O)CC1CC2CCC1C2)NCc1ccccc1 (centres undefined)	-3	-3	2	.	.	.	.
CC[n+]1c(/C=C/c2ccc(OC)c(OC)c2)ccc2ccccc21	-14	79*	8	12	1	93*	0
CCOc1c(Br)cc(Br)cc1/C=C1\SC(N)=NC1=O	18	69*	0	11	.	82*	2
CCN1CCN(C(=O)c2ccc(Cl)c(S(=O)(=O)N3CCOCC3)c2)CC1	12	41*	3	3	-4	14*	2
COC(=O)[C@H](CC(C)C)N(CCCc1cn(Cc2ccc(C)cc2)nn1)S(=O)(=O)c1ccc(F)cc1Br	.	.	-20	.	.	.	.
O=C(Nc1nc(-c2cc(Cl)sc2Cl)cs1)c1ccc(Br)s1	-3	-3	-3	-5	0	.	.
CSc1nc2sc3c(c2c(=O)n1C1CCCCC1)CCN(C)C3	19	47*	-1	29	7	20	.
Oc1ccc(Nc2nc3ccccc3nc2Nc2ccc(O)cc2)cc1	-7	42*	.	-5	-1	43*	1
CCNC(=S)NNC(=O)c1ccncc1	-10	-8	3	-2	4	.	.
O=c1oc(-c2ccccc2NS(=O)(=O)c2ccccc2)nc2ccccc12	-1	50*	-21	6	-3	-2	-3
SMILES	APOBEC3G inh	APOBEC3A inh	HGIII-sPLA2 inh	NALP1 inh	Fh CTSL1 inh	APOBEC3A confirm	UDG ctr A3A
COC(=O)c1cc(C(=O)OCC(=O)N2c3ccccc3NC(=O)C2(C)C)cc([N+](=O)[O-])c1	-6	97*	.	24	0	-3	-1
Cc1ccc(NC(=O)CN2C(=O)CCSc3ccccc32)cc1C	.	.	-2	.	.	.	.
CCCCOCCCNC(=O)C[C@H]1C[C@@]2(C(=O)OC)C(=C[C@H](C(C)(C)C)O[C@@H]2C)N(Cc2ccco2)C1=O	.	.	-16	.	.	.	.
CCOc1ccc(-n2c(SCC(=O)Nc3ccc(S(=O)(=O)Nc4cc(C)nc(C)n4)cc3)nnc2-c2ccc(OC)cc2)cc1	.	.	-30	.	.	.	.
O=C(Nc1cccc2ncccc12)c1ccc(Cl)cc1	20	65*	1	-1	-2	42*	.
CCn1c(SCC(=O)NCc2ccccc2)nnc1C(CO)NC(=O)c1ccccc1 (centres undefined)	11	69*	5	3	0	62*	-2
O=C(/C=C/c1ccoc1)c1ccccc1O	-1	0	0	20	-2	.	.
CCCc1nc2ccccc2c(C(=O)N(CC)CC(=O)NCc2cccs2)c1CC	5	50*	-4	.	.	2	.
CC(=O)c1ccc2c(c1)C1C=CCC1C(c1cc3c(cc1Br)OCO3)N2 (centres undefined)	-8	0	0	.	0	.	.
CCn1c(-c2ccc(F)cc2)n[nH]c1=S	34	14	18	-18	1	.	.
O=C(CN1CCN(c2ccc(F)cc2)CC1)Nc1ccc2c(c1)OCCO2	-6	-5	4	10	-1	.	.
Cc1[nH]c2ccccc2c1/C=C(\C#N)C(=O)NC(C)c1ccccc1 (centres undefined)	9	41*	-1	-18	3	72*	1
COc1ccc(Cl)cc1NC(=S)NNC(=O)c1cccs1	2	-4	3	-20	2	.	.
Cc1cc(/C=N/NC(=O)c2cccc(N(C)C)c2)c(C)n1-c1cc(C(=O)O)cc(C(=O)O)c1	25	66*	.	22	.	65*	1
Cn1ccsc1=NC(=O)c1ccc(=O)[nH]c1	18	59*	4	6	0	4	.
O[C@H](COc1cc(F)cc(F)c1)CN1CCC(C(O)(c2ccccc2)c2ccccc2)CC1	.	.	-24	.	.	.	.
CCCCn1c(Cc2ccccc2)n[nH]c1=S	28	-4	14	14	-6	.	.
CN(C)CCN(Cc1ccccc1)C(=O)[C@H](Cc1ccccc1)N1C(=O)c2ccccc2C1=O	2	42*	11	20	0	24	.
C[C@@H]1CN([C@@H](C)COC(=O)C(C)(C)C)C(=O)c2cc(NC(=O)Nc3ccccc3)ccc2O[C@@H](C)CCCCO[C@H]1CN(C)S(=O)(=O)c1ccc(F)cc1	.	.	-14	.	.	.	.
CN1CCN(C2=C(Cl)C(=O)c3ccccc3C2=O)CC1	.	.	9	.	.	.	.
COc1cccc(CNC(=O)c2cccc(S(=O)(=O)N3CCN(C)CC3)c2)c1	12	68*	4	6	-3	50*	1
COP(=O)(O)C(C)NC(=O)OCc1ccccc1 (centres undefined)	.	.	6	.	.	.	.
Cc1ccnc(SCc2cc(=O)c(OC(=O)c3ccc(C#N)cc3)co2)n1	.	.	14	.	.	.	.
